From PubChem BioAssay (NCATS)
Inconclusive results are not listed. The source made the active and inactive calls. Unless noted, the call rests on the fitted dose curve; in most records, active means well fitted curve in the direction sought with a large enough effect; inconclusive means small, poorly fitted or top-dose-only effect, or another doubt; inactive means no such curve, though single readings can be large; an effect the other way counts as inactive or inconclusive.

What was measured:
[1] = molecular target: Endonuclease 4 (Escherichia coli (strain K12)) (UniProt P0A6C1); assay: Counterscreen for APE1 Inhibitors: qHTS Validation Assay for Inhibitors of Endonuclease IV (AID 1708); further: on the % scale 0 is the no-effect control and ±100 the full control effect
Procedure, shortened: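 Concentration-response counterscreen run identically to the APE1 assay: 15 min room-temperature preincubation of 2 nM enzyme with compound, reaction started with 50 nM quenched abasic DNA, progress taken from kinetic fluorescence.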

[2] = qHTS for differential inhibitors of proliferation of Plasmodium falciparum line 7G8 (AID 1815);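 further: potency means the concentration at half of the fitted maximal effect; parasite growth measured after three days of incubation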
[3] = qHTS for differential inhibitors of proliferation of Plasmodium falciparum line 3D7 (AID 1876);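 further: parasite growth measured after three days of culture; 0% = vehicle wells and -100% = reference inhibitor wells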
[4] = qHTS for differential inhibitors of proliferation of Plasmodium falciparum line Dd2 (AID 1882); details: Potency: Plasmodium falciparum Dd2 proliferation inhibition;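 further: series mostly up to about 29 µM; plate controls were DMSO vehicle for no effect and 0.29 µM artemisinin for full effect; nearly all actives have a fitted effect of over 65% in size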
Procedure, shortened: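 Dd2-infected erythrocytes (0.3% parasitemia, 2.5% hematocrit final) incubated with compound 72 h at 37 C, 5% CO2; lysed with saponin/Triton buffer containing SYBR Green I, incubated overnight in the dark, then read by fluorescence (485/535 nm). Normalized to 0.29 uM artemisinin and DMSO.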

[5] = qHTS for differential inhibitors of proliferation of Plasmodium falciparum line W2 (AID 1883); details: Potency: Plasmodium falciparum W2 proliferation inhibition;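 further: potency means the concentration at half of the fitted maximal effect; parasites grown with compound for 72 h before lysis and staining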
[6] = molecular target: Ferritin light chain (Equus caballus) (UniProt P02791); assay: qHTS Validation Assay for Identification of Novel General Anesthetics (AID 2323); further: series mostly up to about 77 µM; on the % scale 0 is the no-effect control and ±100 the full control effect
Procedure, shortened: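 Competitive displacement of the profluorescent anesthetic 1-AMA (50% saturated, PBS) from 10 uM apoferritin, 10 min, room temperature. Activity is normalized 380/535 nm fluorescence; concentration-response fitted with a four-parameter Hill equation.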

[7] = molecular target: ATP-dependent DNA helicase Q1 (Homo sapiens) (UniProt P46063); assay: qHTS Validation Assay for Inhibitors of RecQ-Like Dna Helicase 1 (RECQ1) (AID 2353);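 further: plate controls were DMSO vehicle for no effect and enzyme-free control for full effect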
Procedure, shortened: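 50 nM RECQ1T1 preincubated 15 min with compound in Tris pH 8.0 buffer with MgCl2, DTT, Tween-20 and 2.5 ug/ml poly(dI-dC); started with 200 nM TAMRA/BHQ-2 forked duplex and 2 mM ATP. Unwinding read as fluorescence (525/598 nm), two reads 2 h apart.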

[8] = molecular target: RecQ-like DNA helicase BLM (Homo sapiens) (UniProt P54132); assay: qHTS Validation Assay for Inhibitors of Bloom's syndrome helicase (BLM) (AID 2364);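 further: plate controls were DMSO vehicle for no effect and enzyme-free control for full effect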
Procedure, shortened: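 BLM 50 nM in 25 mM Tris-HCl pH 8.0, 5 mM NaCl, 2 mM MgCl2, 1 mM DTT, 0.01% Tween-20, 2.5 ug/ml poly(dI-dC); 15 min cpd preinc, RT. Start: 200 nM forked DNA + 2 mM ATP (final). TAMRA read, 2 reads 2 h apart.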

[9] = Validation screen for inhibitors of Lassa infection (AID 463096; calls by dose curve; further: on the % scale 0 is the no-effect control and ±100 the full control effect)
[10] = Validation screen for small molecules that induce DNA re-replication in MCF 10A normal breast cells (AID 463097); further: 0% is about no effect; nearly all actives have a fitted effect of over 60% in size
Procedure, shortened: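 Read-out is Hoechst total nuclear intensity by fluorescence scanning imager, flagging increased high-DNA-content nuclei. Compounds were incubated with MCF 10A cells for 48 hr (37 C, 5% CO2) before 40 min staining.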

[11] = molecular target: Transient receptor potential cation channel subfamily V member 1 (Homo sapiens) (UniProt Q8NER1); assay: HTS Assay for Compounds that Act as Enhancers of the Vanilloid Receptor 1 (AID 488979); further: 0% is about no effect
Procedure, shortened: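 TRPV1-expressing cells loaded with Fluo-8 calcium dye; compounds added and calcium influx read kinetically for 3 min (agonist phase), then capsaicin at EC20 added and read 2 min more for enhancement. Fluorescence ex 480/em 520 nm.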

[12] = molecular target: Thyrotropin receptor (Homo sapiens) (UniProt P16473); assay: qHTS Assay for Antagonists of the Thyroid Stimulating Hormone Receptor (AID 488980); further: series mostly up to about 58 µM; 0% is about no effect
Procedure, shortened: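 Inhibition of cAMP raised by EC80 TSH (4 nM final) was read by HTRF, with lysate cAMP competing against cAMP-d2 for cryptate antibody after 30 min at room temperature. The cells were transfected HEK293 held in phosphodiesterase inhibitor RO 20-1724 at 70 uM.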

[13] = molecular target: Thyrotropin-releasing hormone receptor (Homo sapiens) (UniProt P34981); assay: qHTS for Small Molecule Agonists and Allosteric Enhancers of Human TRH Receptor: Validation Screen for Agonists (AID 493127;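 active means calcium activation more than 3 SD above the typical response in the agonist read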; further: 0% is about no effect); details: TRH receptor agonist cell assay; at 2 µM; stronger effect = higher value
Procedure, shortened: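 TRHR cells loaded with fluo-8 calcium dye; FDSS kinetic fluorescence (Ex 480/Em 530) read at 1 s/cycle after 23 nL compound addition. Agonist-mode calcium response recorded before the 10 nM TRH (EC20) addition.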

[14] = molecular target: Galactokinase (Homo sapiens) (UniProt P51570); assay: qHTS Validation Assay for Inhibitors of Human Galactokinase (GALK) (AID 493189); further: 0% is about no effect
Procedure, shortened: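 Inhibition was measured as remaining ATP, detected by luciferase luminescence after a 1 h room-temperature reaction. Final conditions: 5 nM GALK, 100 uM galactose, 35 uM ATP, pH 8.0 HEPES buffer.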

[15] = molecular target: Voltage-gated inwardly rectifying potassium channel KCNH2 (Homo sapiens) (UniProt Q12809); assay: qHTS Assay for Small Molecule Inhibitors of the Human hERG Channel Activity (AID 588834);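 further: top concentration of the series differs between compounds; on the % scale 0 is the no-effect control and ±100 the full control effect; lower thallium flux fluorescence means stronger hERG block; nearly all actives have a fitted effect of over 50% in size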
Procedure, shortened: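 Kinetic FDSS fluorescence; U2OS + hERG BacMam (~100 virus particles/cell); FluxOR Tl+ flux; ~10 min cpd; AC50 (Hill).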

Furin (Homo sapiens) = Furin (Homo sapiens) (UniProt P09958); assay: Furin counterscreen qHTS for Zika virus inhibitors (AID 1347149); further: potency means the concentration at half of the fitted maximal effect; nearly all actives have a fitted effect of over 70% in size
Procedure, shortened: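 Fluorogenic cleavage of BOC-RVRR-AMC (2 microM final, Km ~15 µM) was monitored (ex 340, em 450 nm) at 37C after 15 min RT preincubation of 5 nM furin with compounds in HEPES pH 7.0 buffer with CaCl2 and Triton X-100. Percent inhibition was fitted to a 4-parameter Hill curve.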

[16] = system: Zika virus NS2B-NS3 protease (linked construct); assay: Confirmatory screen NINDS AMC qHTS for Zika virus inhibitors (AID 1347152); further: potency means the concentration at half of the fitted maximal effect; nearly all actives have a fitted effect of over 70% in size
Procedure, shortened: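 IC50s from 4-parameter Hill fits of percent inhibition, based on AMC fluorescence gain (340/450 nm) over 15 min with 10 microM Bz-Nle-KRR-AMC. Enzyme: 1 nM linked NS2B-NS3 in Tris-HCl pH 8.0; 15-min compound preincubation.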

[17] = system: Zika virus NS2B-NS3 protease (unlinked complex); assay: Confirmatory screen GU AMC qHTS for Zika virus inhibitors (AID 1347153);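 further: enzyme at 25 nM with substrate at 10 µM below its Km of 18.3 µM; potency means the concentration at half of the fitted maximal effect; nearly all actives have a fitted effect of over 70% in size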
Procedure, shortened: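 Fluorescence change (ex 340/em 450 nm) over 15 min, ~20% substrate conversion, normalized to no-inhibitor and no-enzyme controls, then Hill-fitted. Unlinked protease at 25 nM; AMC peptide 10 µM.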

[18] = system: Zika virus NS2B-NS3 protease; assay: Primary screen GU AMC qHTS for Zika virus inhibitors (AID 1347154); further: potency means the concentration at half of the fitted maximal effect; nearly all actives have a fitted effect of over 70% in size
Procedure, shortened: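 Unlinked Zika NS2B hydrophilic domain/NS3 protease domain noncovalent complex (25 nM final) in 10 mM Tris-HCl pH 8.0, 0.01% Tween 20, with AMC peptide substrate. Fluorescence (ex 340, em 450 nm) change over 15 min, room temperature; percent inhibition fitted to 4-parameter Hill equation.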

[19] = HepG2 cells viability qHTS for Zika virus inhibitors (AID 1347168); further: on the % scale 0 is the no-effect control and ±100 the full control effect
Procedure, shortened: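 Counter-screen for cytotoxicity of hits from NS2B-NS3 protease qHTS. Overnight-attached cells (2.5 x 10^5 cells/mL, DMEM/4% FBS) were dosed in titration, incubated 24 to 48 hours, then assayed by CellTiter Glo.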

[20] = Primary qHTS for small molecule stabilizers of the endoplasmic reticulum resident proteome: Secreted ER Calcium Modulated Protein (SERCaMP) assay (AID 1508630); further: on the % scale 0 is the no-effect control and ±100 the full control effect
Procedure, shortened: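 GLuc-SERCaMP-expressing SH-SY5Y cells, pretreated 16 h with compound, are challenged with thapsigargin to empty ER calcium stores; after 4 h, coelenterazine is added directly to the medium and luminescence is imaged.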

Galactokinase (Homo sapiens), sequence (P51570 whole entry, looked up): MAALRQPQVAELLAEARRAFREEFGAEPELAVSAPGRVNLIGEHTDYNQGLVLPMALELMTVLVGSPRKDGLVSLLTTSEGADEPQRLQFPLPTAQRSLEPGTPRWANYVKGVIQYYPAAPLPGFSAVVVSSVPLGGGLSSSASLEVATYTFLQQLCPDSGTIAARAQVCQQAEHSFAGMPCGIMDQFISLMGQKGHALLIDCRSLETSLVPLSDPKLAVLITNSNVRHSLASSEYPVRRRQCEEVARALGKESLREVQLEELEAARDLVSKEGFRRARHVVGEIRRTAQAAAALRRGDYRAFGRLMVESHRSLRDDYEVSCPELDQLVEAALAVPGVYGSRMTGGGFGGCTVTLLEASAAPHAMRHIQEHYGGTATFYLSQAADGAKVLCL
Ferritin light chain (Equus caballus), sequence (P02791 2-175 limits assumed): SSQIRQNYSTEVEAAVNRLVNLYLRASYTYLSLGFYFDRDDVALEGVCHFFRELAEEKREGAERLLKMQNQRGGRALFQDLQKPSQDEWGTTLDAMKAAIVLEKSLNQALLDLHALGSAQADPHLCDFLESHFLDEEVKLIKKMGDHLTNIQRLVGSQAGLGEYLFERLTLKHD
Furin (Homo sapiens), sequence (P09958 whole entry, looked up): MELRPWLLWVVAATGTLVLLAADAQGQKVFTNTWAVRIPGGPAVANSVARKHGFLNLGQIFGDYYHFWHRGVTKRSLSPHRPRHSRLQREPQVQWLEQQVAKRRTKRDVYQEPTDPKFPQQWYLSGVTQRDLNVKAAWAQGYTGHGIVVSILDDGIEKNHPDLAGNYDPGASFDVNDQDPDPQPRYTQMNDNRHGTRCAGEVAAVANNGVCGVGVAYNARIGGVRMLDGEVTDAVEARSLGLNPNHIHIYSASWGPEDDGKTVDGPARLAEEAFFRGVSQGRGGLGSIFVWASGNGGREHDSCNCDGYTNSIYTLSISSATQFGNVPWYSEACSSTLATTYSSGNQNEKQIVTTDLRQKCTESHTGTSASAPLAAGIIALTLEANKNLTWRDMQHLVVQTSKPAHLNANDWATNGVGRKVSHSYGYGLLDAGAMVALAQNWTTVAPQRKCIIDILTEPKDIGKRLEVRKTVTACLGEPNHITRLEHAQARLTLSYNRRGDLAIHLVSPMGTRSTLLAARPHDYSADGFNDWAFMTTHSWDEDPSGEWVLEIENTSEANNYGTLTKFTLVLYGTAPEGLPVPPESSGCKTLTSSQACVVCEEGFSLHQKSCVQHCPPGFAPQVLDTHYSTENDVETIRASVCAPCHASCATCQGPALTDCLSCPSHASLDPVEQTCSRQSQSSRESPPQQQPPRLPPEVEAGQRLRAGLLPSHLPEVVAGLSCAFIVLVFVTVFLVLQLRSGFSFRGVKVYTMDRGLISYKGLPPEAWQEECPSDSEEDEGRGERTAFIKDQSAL
Thyrotropin receptor (Homo sapiens), sequence (P16473 whole entry, looked up): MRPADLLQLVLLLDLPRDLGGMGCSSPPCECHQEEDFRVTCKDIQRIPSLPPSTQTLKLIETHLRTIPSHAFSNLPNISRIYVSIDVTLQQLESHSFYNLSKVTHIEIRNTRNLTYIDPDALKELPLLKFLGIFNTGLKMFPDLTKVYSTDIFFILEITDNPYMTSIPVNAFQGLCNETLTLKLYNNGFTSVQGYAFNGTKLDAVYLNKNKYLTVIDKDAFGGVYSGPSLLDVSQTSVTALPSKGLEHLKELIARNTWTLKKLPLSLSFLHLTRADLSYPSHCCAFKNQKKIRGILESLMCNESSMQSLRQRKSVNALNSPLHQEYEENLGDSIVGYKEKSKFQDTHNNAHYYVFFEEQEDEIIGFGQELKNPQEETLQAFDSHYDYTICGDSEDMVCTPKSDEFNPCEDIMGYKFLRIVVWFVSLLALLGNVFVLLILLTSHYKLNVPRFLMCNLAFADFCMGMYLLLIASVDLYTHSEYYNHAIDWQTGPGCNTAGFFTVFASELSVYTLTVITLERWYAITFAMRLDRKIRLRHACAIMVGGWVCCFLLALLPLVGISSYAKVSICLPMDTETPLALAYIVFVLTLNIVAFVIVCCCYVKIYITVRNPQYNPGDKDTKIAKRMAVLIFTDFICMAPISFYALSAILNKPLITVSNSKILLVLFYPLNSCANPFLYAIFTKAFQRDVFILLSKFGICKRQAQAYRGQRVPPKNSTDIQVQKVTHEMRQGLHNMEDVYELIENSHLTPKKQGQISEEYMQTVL
ATP-dependent DNA helicase Q1 (Homo sapiens), sequence (P46063 whole entry, looked up): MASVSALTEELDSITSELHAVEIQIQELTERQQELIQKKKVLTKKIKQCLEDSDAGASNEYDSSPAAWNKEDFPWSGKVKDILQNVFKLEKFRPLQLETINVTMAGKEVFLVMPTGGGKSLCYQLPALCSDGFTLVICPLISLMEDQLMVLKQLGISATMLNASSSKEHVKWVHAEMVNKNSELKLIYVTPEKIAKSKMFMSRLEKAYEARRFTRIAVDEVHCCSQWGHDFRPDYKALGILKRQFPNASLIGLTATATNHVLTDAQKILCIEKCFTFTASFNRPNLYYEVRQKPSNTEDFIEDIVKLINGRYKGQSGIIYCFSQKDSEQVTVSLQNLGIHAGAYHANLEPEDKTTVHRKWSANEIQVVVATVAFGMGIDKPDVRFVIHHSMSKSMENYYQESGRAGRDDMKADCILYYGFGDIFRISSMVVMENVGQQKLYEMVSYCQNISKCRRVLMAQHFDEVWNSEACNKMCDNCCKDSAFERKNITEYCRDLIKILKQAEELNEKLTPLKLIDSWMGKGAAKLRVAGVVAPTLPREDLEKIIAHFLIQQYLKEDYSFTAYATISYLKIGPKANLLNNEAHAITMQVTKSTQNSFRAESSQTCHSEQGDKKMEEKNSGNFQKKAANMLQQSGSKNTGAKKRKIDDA
Transient receptor potential cation channel subfamily V member 1 (Homo sapiens), sequence (Q8NER1 whole entry, looked up): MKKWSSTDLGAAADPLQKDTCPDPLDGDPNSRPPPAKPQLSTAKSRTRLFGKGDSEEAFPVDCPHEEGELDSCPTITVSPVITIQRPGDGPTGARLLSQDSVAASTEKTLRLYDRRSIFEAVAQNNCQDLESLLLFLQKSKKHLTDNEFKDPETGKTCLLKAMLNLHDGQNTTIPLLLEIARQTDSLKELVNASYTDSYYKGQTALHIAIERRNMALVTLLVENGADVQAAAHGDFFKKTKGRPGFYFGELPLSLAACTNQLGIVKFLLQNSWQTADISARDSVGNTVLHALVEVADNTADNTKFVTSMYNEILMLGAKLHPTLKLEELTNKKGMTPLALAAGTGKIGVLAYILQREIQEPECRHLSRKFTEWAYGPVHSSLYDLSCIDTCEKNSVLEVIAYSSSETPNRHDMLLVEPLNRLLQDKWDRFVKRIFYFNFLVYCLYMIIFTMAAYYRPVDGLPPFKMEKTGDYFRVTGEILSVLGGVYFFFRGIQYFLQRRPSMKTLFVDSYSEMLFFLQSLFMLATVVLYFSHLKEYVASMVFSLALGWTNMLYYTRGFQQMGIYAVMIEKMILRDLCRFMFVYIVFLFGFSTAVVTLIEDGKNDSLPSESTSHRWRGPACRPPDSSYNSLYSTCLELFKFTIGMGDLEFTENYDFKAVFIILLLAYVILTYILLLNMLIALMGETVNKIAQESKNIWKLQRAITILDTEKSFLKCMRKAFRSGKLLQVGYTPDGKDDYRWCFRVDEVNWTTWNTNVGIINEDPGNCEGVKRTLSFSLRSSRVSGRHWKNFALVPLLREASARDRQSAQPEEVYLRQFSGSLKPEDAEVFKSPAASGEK
RecQ-like DNA helicase BLM (Homo sapiens), sequence (P54132 whole entry, looked up): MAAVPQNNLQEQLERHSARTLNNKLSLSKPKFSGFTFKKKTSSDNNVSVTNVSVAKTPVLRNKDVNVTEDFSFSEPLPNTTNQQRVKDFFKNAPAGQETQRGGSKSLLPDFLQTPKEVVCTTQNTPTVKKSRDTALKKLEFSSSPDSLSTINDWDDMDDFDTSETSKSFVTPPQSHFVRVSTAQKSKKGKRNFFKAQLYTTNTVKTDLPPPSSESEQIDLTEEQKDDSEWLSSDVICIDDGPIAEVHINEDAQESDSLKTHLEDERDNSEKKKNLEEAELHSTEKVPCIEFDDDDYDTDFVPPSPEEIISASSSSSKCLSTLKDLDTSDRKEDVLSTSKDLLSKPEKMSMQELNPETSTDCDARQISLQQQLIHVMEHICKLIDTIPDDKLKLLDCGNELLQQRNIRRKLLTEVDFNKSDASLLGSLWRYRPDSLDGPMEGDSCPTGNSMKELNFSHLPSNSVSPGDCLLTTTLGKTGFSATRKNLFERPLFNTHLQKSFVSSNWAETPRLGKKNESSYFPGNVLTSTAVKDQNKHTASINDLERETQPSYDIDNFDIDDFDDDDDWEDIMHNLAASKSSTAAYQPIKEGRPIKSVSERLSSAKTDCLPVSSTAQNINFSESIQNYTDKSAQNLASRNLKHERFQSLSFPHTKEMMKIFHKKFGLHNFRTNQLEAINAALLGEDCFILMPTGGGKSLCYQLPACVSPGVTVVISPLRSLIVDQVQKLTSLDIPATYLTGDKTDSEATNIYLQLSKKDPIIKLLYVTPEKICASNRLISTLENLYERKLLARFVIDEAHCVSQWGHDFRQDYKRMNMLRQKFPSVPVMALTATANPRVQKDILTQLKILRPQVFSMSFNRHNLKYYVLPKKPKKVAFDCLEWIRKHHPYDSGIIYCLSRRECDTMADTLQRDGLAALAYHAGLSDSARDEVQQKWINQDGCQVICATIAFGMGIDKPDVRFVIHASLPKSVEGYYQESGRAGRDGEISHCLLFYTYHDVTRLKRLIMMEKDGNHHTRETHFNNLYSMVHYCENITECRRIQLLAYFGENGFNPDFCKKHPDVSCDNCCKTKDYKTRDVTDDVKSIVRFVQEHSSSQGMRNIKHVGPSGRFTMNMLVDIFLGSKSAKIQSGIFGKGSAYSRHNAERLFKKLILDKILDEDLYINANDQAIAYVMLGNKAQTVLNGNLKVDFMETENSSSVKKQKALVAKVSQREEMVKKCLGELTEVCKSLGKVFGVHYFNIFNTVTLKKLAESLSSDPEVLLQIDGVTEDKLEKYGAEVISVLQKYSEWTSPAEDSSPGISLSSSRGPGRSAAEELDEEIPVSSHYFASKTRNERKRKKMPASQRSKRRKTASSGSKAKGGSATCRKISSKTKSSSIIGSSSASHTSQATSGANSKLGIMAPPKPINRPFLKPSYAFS

COC(=O)c1cc2c(cn1)[nH]c1ccccc12
active: Potency [2] 11.2 µM | Potency [5] 12.6 µM | Potency (Furin (Homo sapiens)) 24.1 µM | Potency [16] 24.1 µM | Potency [17] 24.1 µM | Potency [18] 23.8 µM
inactive: outcome [1] | Potency [3] | Potency [4] | outcome [6] | Potency [7] | Potency [8] | Potency [9] | Potency [10] | outcome [11] | outcome [12] | activation [13] 1.44% | outcome [14] | Potency [15] | Potency [19] | Potency [20]
